RGS4-Gao reg – modulators of RGS4 binding to Galphao, primary screen, biochemical, multiplexed bead flow cytometry; actives lie on both sides; binding response (% of control), % at 10 µM; actives 0.33% (n = 220,000); in the data active = binding response below about 49% or above about 150%; inactive = in between;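 also: fluorescent Galphao activated with aluminum fluoride binding bead-coupled RGS4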
RGS8-Gao reg – RGS8-Galphao binding modulators, primary screen, biochemical, multiplexed bead flow cytometry. Guanine nucleotide-binding protein G(o) subunit alpha (Homo sapiens), P09471. actives lie on both sides. response (percent of control binding), % at 10 µM. actives 0.34% (n = 220,000). AID 1423, 2008; in the data active = response below about 60% or above about 140%; inactive = in between;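 also: Galphao activated as the GDP aluminium fluoride complex binding bead-coupled RGS8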
Avidin fluor – green autofluorescence of compounds with avidin beads – biophysical, 488/530 nm, flow cytometry, artefact control, profiling panel; compound fluorescence 488/530 nm; active compounds read high; fluorescence (KMESF) at 10 µM; actives 0.38% (n = 220,000); AID 1775, 2009; in the data active = fluorescence above about 47
RGS7-Gao – RGS7-Galphao binding modulators, primary screen, biochemical, multiplexed bead flow cytometry. actives 0.35% (n = 220,000). actives lie on both sides. AID 1439, 2008. binding response (% of control), % at 10 µM; in the data active = binding response below about 49% or above about 150%; inconclusive = no clear call, values can overlap the other calls; inactive = in between;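 also: fluorescent Galphao held in activated GDP-AlF4 state binding bead-coupled RGS7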
GSH fluor – compound fluorescence on glutathione beads, profiling panel, artefact control, biophysical, 488/530 nm, flow cytometry; GSH beads flow cytometry, compound fluorescence 488/530 nm; active compounds read high; actives 0.25% (n = 190,000); fluorescence (KMESF) at 10 µM; AID 1776, 2009; in the data active = fluorescence above about 89;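 also: glutathione beads carrying GST-tagged Bcl family fusion proteins plus one bare bead set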
RGS16-Gao HTS – modulators of RGS16 binding to Galphao, primary screen, biochemical, human proteins, multiplexed bead flow cytometry; actives 0.38% (n = 220,000); Regulator of G-protein signaling 16 (Homo sapiens) + Guanine nucleotide-binding protein …; binding response (% of control), % at 10 µM; bead-based flow cytometry RGS16-Galphao binding, fluorescence; actives lie on both sides; call rule not given here;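 also: Galphao activated by GDP with aluminum fluoride before binding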
Target sequence (O15492 whole entry, looked up): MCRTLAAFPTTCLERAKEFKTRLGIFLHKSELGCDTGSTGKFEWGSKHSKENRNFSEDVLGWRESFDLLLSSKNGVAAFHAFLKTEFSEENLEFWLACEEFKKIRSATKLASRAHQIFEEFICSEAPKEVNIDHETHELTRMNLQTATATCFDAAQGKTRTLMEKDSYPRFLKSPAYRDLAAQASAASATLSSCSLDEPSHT
Target sequence (P09471 whole entry, looked up): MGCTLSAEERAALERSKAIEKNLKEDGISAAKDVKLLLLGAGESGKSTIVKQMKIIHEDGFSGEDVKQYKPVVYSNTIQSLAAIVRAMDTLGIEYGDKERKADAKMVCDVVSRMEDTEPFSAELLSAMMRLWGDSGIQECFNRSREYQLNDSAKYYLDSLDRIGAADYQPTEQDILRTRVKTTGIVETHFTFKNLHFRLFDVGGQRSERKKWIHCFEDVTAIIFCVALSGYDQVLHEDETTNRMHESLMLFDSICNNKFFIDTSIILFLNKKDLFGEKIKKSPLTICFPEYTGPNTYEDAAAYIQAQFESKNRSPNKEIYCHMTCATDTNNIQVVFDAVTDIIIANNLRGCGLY
Each line names hits and unclear results; the compound was inactive in the other large screens; [ ] = another dose, or the depositor's remark. Most compounds without a hit are left out; they make up all but 1.2% or so of the library.

Cc1ccc(S(=O)(=O)NCc2ccc(C(=O)NCc3cccnc3)cc2)cc1	none
CC(=O)Nc1ccc2c(c1)nc1n2CCN(C2CCCCC2)C1	none
CN(CC(=O)Nc1ccc(S(=O)(=O)N2CCCC2)cc1)CC(=O)Nc1cccc(F)c1	none
COc1ccc(S(=O)(=O)Nc2nncs2)cc1	Avidin fluor 49
CCN(CC)c1ccc(/C=c2\sc3nnc(-c4ccccc4Cl)n3c2=O)cc1	GSH fluor 104
Cc1onc(-c2c(F)cccc2Cl)c1C(O)c1ccc(F)cc1 (stereo not drawn)	RGS7-Gao inconclusive (no result: GSH fluor)
COc1ccc(N2CCN(Cc3oc(CO)cc(=O)c3O)CC2)cc1	GSH fluor 250
O=C(/C=C/c1cc([N+](=O)[O-])ccc1OC(F)F)NCc1ccc(F)cc1	GSH fluor 265
NC(=O)c1ccc(N=Nc2c(-c3ccccc3)[nH]n(-c3ccccc3)c2=O)cc1	Avidin fluor 63, RGS7-Gao inconclusive
O=C(CSC1CN(C(c2ccccc2)c2ccccc2)C1)N/N=C/c1ccccc1	RGS7-Gao inconclusive (no result: GSH fluor)
Cc1cc(Nc2ccccc2)c2c([N+](=O)[O-])ccc(C)c2n1	none
CC(C)N(Cc1ccccc1)C(=O)Cn1c(=O)cnc2ccccc21	Avidin fluor 49, RGS7-Gao inconclusive (no result: GSH fluor)
COCCCNC(=O)Cn1cc2c(n1)CCCCC2	none
NC(=O)NC(Cc1ccccc1)C(=O)Nc1ccc(S(N)(=O)=O)cc1 (stereo not drawn)	GSH fluor 253
CN(CCOc1ccccc1)S(=O)(=O)c1ccc2oc3ccccc3c2c1	Avidin fluor 60
COc1ccccc1CNC(=O)Cn1cnc2ccccc2c1=O	GSH fluor 234
COc1ccc(NC(=O)CC(C)=O)c(OC)c1	RGS7-Gao inconclusive (no result: GSH fluor)
Cc1ccc(C(=O)NC(=S)Nc2ccc(NC(=O)c3cccs3)cc2)cc1[N+](=O)[O-]	none
Cc1ccc(N2NC3(CCN(C(N)=O)CC3)NC2=O)cc1	none
Cc1ccc(NC(=O)Nc2ccc(F)cc2F)c(OC(F)F)c1	none
Cc1nn(CC(=O)NCC2CCCO2)c(=O)c2ccccc12 (stereo not drawn)	GSH fluor 270
CC(NC(=O)C(C)(C)C)C(c1cccs1)N1CCOCC1 (stereo not drawn)	RGS7-Gao inconclusive (no result: GSH fluor)
CCOc1ncccc1C(=O)Nc1cccc(Cl)c1Cl	RGS7-Gao inconclusive
CCN(CC)c1ccc(NC(=O)Cn2nnc(-c3cccc(OC)c3OC)n2)c(C)c1	GSH fluor 266
CCOc1ccccc1N1C(=O)CC(Nc2ccc(N3CCOCC3)cc2)C1=O (stereo not drawn)	GSH fluor 245
CCOC(=O)C1CCCN(C(=O)COC(=O)C2=COCCO2)C1 (stereo not drawn)	Avidin fluor 71
CC(C)c1nc2oc3c(NCCO)ncnc3c2c2c1COC(C)(C)C2	RGS7-Gao inconclusive (no result: GSH fluor)
CCCOC(=O)c1ccc(NC(=O)C2C3C=CC(O3)C2C(=O)O)cc1 (stereo not drawn)	GSH fluor 244
O=C(Nc1ccc2c(c1)OCO2)C1CCN(C(=O)c2ccc(Cl)cc2)CC1	none
O=C(Nc1cccc(S(=O)(=O)Nc2ccc(Cl)cc2)c1)c1ccc[n+]([O-])c1	RGS7-Gao inconclusive (no result: GSH fluor)
COc1ccc(C(=O)N/N=C(\C)CC(=O)Nc2cccc(C(F)(F)F)c2)cc1	Avidin fluor 69, RGS7-Gao inconclusive (no result: GSH fluor)
O=C(CSc1cn(Cc2ccccc2)c2ccccc12)NCc1ccc(F)cc1	none
Brc1ccccc1-c1nnc(CSc2nnc3sc4ccccc4n23)o1	GSH fluor 257
Cc1noc(C)c1COC(=O)CCCc1c[nH]c2ccccc12	GSH fluor 258
CCOC(=O)C(C)n1cnc2c(nnn2Cc2ccc(C)cc2)c1=O (stereo not drawn)	Avidin fluor 49
C=CCNc1nc(Nc2ccc(OC)cc2OC)nc(OCC)n1	Avidin fluor 75
O=C(Nc1ccc2oc(=O)ccc2c1)c1ccc(-c2cccc(Cl)c2)o1	RGS7-Gao inconclusive (no result: GSH fluor)
CC(=O)c1c(C)[nH]c(C(=O)CN2C(=O)NC(C)(c3ccc(C)cc3)C2=O)c1C (stereo not drawn)	none
NC(=O)c1oc2ccccc2c1NC(=O)c1ccco1	none
CCCn1nc2cc(C(=O)NCCc3ccc(C)cc3)ccc2c1OCC	Avidin fluor 63
Cn1c(-c2nnn(-c3ccc(F)cc3)n2)cc2ccccc21	none
CCCn1c2c(c(O)c(C(=O)NCc3ccccc3)c1=O)CCCC2	Avidin fluor 54
O=c1cc(CN2CCN(c3ccccc3O)CC2)nc2sccn12	GSH fluor 255
CN(C)c1nc(SCC#N)nc(N(C)C)n1	Avidin fluor 59
O=C(O)CNC(=O)CCCn1nnc2ccccc2c1=O	RGS7-Gao inconclusive (no result: GSH fluor)
CCOc1ccc(N2C(=O)/C(=C/c3cccs3)N(C)C2=S)cc1	none
COCCNC(=O)C(=O)N/N=C(\C)CC(=O)Nc1cccc(C(F)(F)F)c1	RGS7-Gao inconclusive (no result: GSH fluor)
O=S(=O)(NC1CCCCCCC1)c1cccs1	GSH fluor 275
CCN(CC)S(=O)(=O)c1ccc(NC2CCCc3ccccc32)nc1 (stereo not drawn)	none
O=C(O)Cn1c(=O)cnc2ccccc21	none
Cc1ccc(-c2nnc(SCC(=O)N3CCCC3)o2)cc1C	none
Cn1c(SCC(=O)NC(=O)Nc2ccccc2)nnc1-c1ccncc1	RGS7-Gao inconclusive (no result: GSH fluor)
CS(=O)(=O)N1CCC(C(=O)Nc2ccc(F)cc2F)CC1	Avidin fluor 79

Source: PubChem BioAssay
